Consider eleven compounds from PubChem BioAssay (Tox21).

Unmarked numbers belong to inactive results. Records with an inconclusive call do not appear. The source made the active and inactive calls. Unless noted, calls come from the whole dose curve; as a rule, active = well fitted curve in the direction sought with a large enough effect in the repeat runs; inconclusive = weak or mixed curves; inactive = no such curve, though single readings can be large; an effect the other way counts as inactive or inconclusive.

Assay [1] in a line: qHTS assay to identify small molecule antagonists of the retinoic acid receptor (RAR) signaling pathway (AID 1159552; note: nearly all actives have a fitted effect of over 50% in size). The method in brief:
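RARE-luc C3RL4 cells; cpds + 1 uM (final) retinol, 6 hr, 37 C/5% CO2; luciferase reagent, 30 min RT, luminescence readout. Inhibitors of retinol-driven signal scored.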

A short description of assay [2]: qHTS assay to identify small molecule agonists of the retinoic acid receptor (RAR) signaling pathway (AID 1159553). The method in brief: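 RARE-luc C3RL4 cells; overnight attachment 37 C/5% CO2; compound (DMSO) 6 hr; luciferase reagent, 30 min RT; luminescence read-out.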
(In general: In qHTS, concentration-response curves come from the screen itself.)

The nature of assay [3]: qHTS assay to identify small molecule antagonists of the estrogen related receptor (ERR) signaling pathway from Tox21 library - cell viability counter screen (AID 1224834). Note: nearly all actives have a fitted effect of over 30% in size. The method in brief: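 Multiplexed viability counter screen in ERR cells: 17.5 h compound exposure at 37 C, CellTiter-Fluor added, 30 min at 37 C/5% CO2, fluorescence read.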
The target in assay [4] is Luciferin 4-monooxygenase (Photinus pyralis) (UniProt P08659). In words: qHTS assay to identify small molecule inhibitors of firefly luciferase (AID 1224835). Note: nearly all actives have a fitted effect of over 25% in size. Note: potency is the fitted concentration of half-maximal effect. The method in brief: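 Quantitative HTS format; KM concentrations of both substrates. Purified P. pyralis FLuc activity quantified from luminescence images.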
Assay [5] is described as follows: qHTS assay to identify small molecule agonists of the constitutive androstane receptor (CAR) signaling pathway - cell viability counter screen (AID 1224836). Note: nearly all actives have a fitted effect of over 45% in size. The method, boiled down: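 HepG2 cells stably carrying hCAR and a CYP2B6-2.2kb reporter were plated 4 h, then given compounds at 15 concentrations plus PK11195 (final 0.75 uM). After 23 h at 37 C, viability was read by CellTiter-Fluor fluorescence.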

Assay [6] has as its target Nuclear receptor subfamily 1 group I member 3 (Homo sapiens) (UniProt Q14994). In words: qHTS assay to identify small molecule antagonists of the constitutive androstane receptor (CAR) signaling pathway (AID 1224838). Note: nearly all actives have a fitted effect of over 40% in size. The method, boiled down: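 Read-out: ONE-Glo luciferase luminescence after 30 min at room temperature. HepG2-CYP2B6-hCAR double-stable cells, compounds in 15-point titration plus 50 nM CITCO final, 24 h at 37 C/5% CO2.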

The target is the same in assay [7]. In words: qHTS assay to identify small molecule agonists of the constitutive androstane receptor (CAR) signaling pathway (AID 1224839). Note: nearly all actives have a fitted effect of over 15% in size. The method in brief: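 HepG2 cells stably expressing hCAR and a CYP2B6-2.2kb luciferase reporter were treated with compounds at 15 concentrations plus 0.75 uM PK11195 (final) for 24 h at 37 C; luminescence was read after ONE-Glo addition.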

A short description of assay [8]: qHTS assay to identify small molecule antagonists of the estrogen related receptor signaling pathway with the pleiotropic PPARgamma coactivator (PGC) from Tox21 10K library - cell viability counter screen (AID 1224840; active = well fitted cell-killing curve with a large enough effect in the repeat runs, not every such curve was filed as active; note: nearly all actives have a fitted effect of over 40% in size). The method in brief:
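Fluorescence read-out of CellTiter-Fluor viability reagent, added after cells had been exposed to compound in DMSO for 17.5 h at 37 C; 30 min development at 37 C/5% CO2. Cells: PGC/ERR line, 2,000/well.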

Assay [9] is described as follows: qHTS assay to identify small molecule antagonists of the estrogen related receptor signaling pathway with the pleiotropic PPARgamma coactivator (PGC) from Tox21 10K library (AID 1224841; call rule not given here; note: actives are mostly falling curves and most rising ones were filed inactive; nearly all actives have a fitted effect of over 50% in size). The method, boiled down:
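Luminescence read-out (One-Glo luciferase reagent, 30 min at room temperature) from PGC/ERR cells exposed to DMSO-dissolved test compounds for 18 h at 37 C; cells, 2,000 per well, had been preincubated 6 h before compound transfer.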

Assay [10] can be described thus: qHTS assay to identify small molecule agonists of the estrogen related receptor signaling pathway with the pleiotropic PPARgamma coactivator (PGC) from Tox21 10K library (AID 1224842). Note: nearly all actives have a fitted effect of over 15% in size. The method, boiled down: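 PGC/ERR reporter cells (NTP line) were seeded 2,000 per well, rested 6 h at 37 C/5% CO2, then pin-dosed with compounds in DMSO for 18 h at 37 C; luciferase read by One-Glo luminescence after 30 min at room temperature.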

Assay [11] deals with Thyrotropin receptor (Homo sapiens) (UniProt P16473). The experiment in a line: qHTS assay to identify small molecule agonists of the thyroid stimulating hormone receptor (TSHR) signaling pathway (AID 1224843; calls by dose curve; note: nearly all actives have a fitted effect of over 45% in size). The method, boiled down: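 Compounds are titrated over 15 concentrations, in triplicate, onto TSHR-HEK293 cells seeded at 800/well. Plates sit 30 min at room temperature before cAMP-d2 and anti-cAMP cryptate are added; signal is read after a further hour.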

A short description of assay [12]: qHTS assay to identify small molecule agonists of the hypoxia (HIF-1) signaling pathway - cell viability counter screen (AID 1224844; calls by dose curve; note: nearly all actives have a fitted effect of over 50% in size). The method in brief: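 CellTiter-Glo luminescence read-out, 30 min RT, taken in the same wells as the beta-lactamase HRE reporter assay; HRE-bla ME-180 cells, 0.5% dialyzed FBS, 17 hr compound treatment at 37C, 5% CO2.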
Assay [13] can be described thus: qHTS assay to identify small molecule agonists of H2AX (AID 1224845; active = well fitted activation curve with a large enough effect in the signal ratio in the repeat runs, not every such curve was filed as active; the % refers to the signal ratio). The method in brief:
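Wild-type CHO-K1 cells plated overnight, then exposed 3 hr at 37C to compounds at 15 concentrations (0.76% DMSO). Lysed, then HTRF anti-pH2AX(S139)-cryptate/anti-H2AX-d2 detection after 24 hr at room temperature; emissions 665 and 620 nm.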

Assay [14] can be described thus: qHTS assay to identify small molecule agonists of the hypoxia (HIF-1) signaling pathway (AID 1224846; active = well fitted activation curve with a large enough effect in the signal ratio in the repeat runs, not every such curve was filed as active; the % refers to the signal ratio). The method, boiled down: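 Beta-lactamase FRET read-out (CCF4-AM substrate) from ME-180 cells carrying an HRE-driven bla reporter, after 17 hrs compound exposure at 37C/5% CO2. Cells were seeded at 2,000 per well in 0.5% dialyzed FBS medium and preincubated 5 hrs.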

Assay [15] can be described thus: qHTS assay to identify small molecule agonists of H2AX - cell viability counter screen (AID 1224847; calls by dose curve; note: top concentration of the series differs between compounds; nearly all actives have a fitted effect of over 30% in size). The method in brief: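 Wild-type CHO-K1 cells (10% FBS medium) were plated overnight at 37C, exposed to compounds at 15 concentrations for 3 hr at 37C (0.76% DMSO final), and viability was read as CellTiter-Glo luminescence after 30 min at room temperature.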
The nature of assay [16]: qHTS assay to identify small molecule agonists of the estrogen related receptor (ERR) signaling pathway from Tox21 library (AID 1224849; calls by dose curve; note: nearly all actives have a fitted effect of over 15% in size). The following applies: ERR reporter cell line, ONE-Glo luciferase, 18 h; at 92.4 µM (top of the series) unless noted. The method, boiled down:
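Luminescence readout (ONE-Glo, 30 min RT) after 18 h compound exposure at 37 C of NTP-supplied ERR reporter cells; cells were plated 6 h before compound addition by pin tool.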

A short description of assay [17]: qHTS RealTime-Glo MT Cell Viability Assay in HepG2 cells - 24 hour (AID 1224867). Note: nearly all actives have a fitted effect of over 50% in size. The method in brief: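 Cells + NanoLuc/prosubstrate dispensed (600 cells/well) → 5 h at 37 C/5% CO2 → compounds in DMSO transferred → 40 h incubation at 37 C, luminescence read at 0, 8, 16, 24, 32, 40 h.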
A short description of assay [18]: qHTS assay to identify small molecule antagonists of the constitutive androstane receptor (CAR) signaling pathway - cell viability counter screen (AID 1224837). Note: nearly all actives have a fitted effect of over 45% in size. The method, boiled down: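 Read-out: CellTiter-Fluor fluorescence after 23 hr at 37 C/5% CO2. Cells: HepG2 double-stable for hCAR and CYP2B6-2.2kb. Compounds tested at 15 concentrations in the presence of CITCO, final concentration 50 nM.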

A short description of assay [19]: qHTS assay to identify small molecule antagonists of the estrogen related receptor (ERR) signaling pathway from Tox21 library (AID 1224848). Note: nearly all actives have a fitted effect of over 50% in size. The method in brief: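 First, 2,000 ERR cells per well were plated and held 6 h at 37 C/5% CO2. Next, compounds in DMSO were pinned in and left 18 h at 37 C. Finally, ONE-Glo was added and luminescence read after 30 min at room temperature.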
% is set by controls: 0 for no effect and ±100 for the full control effect.

Nuclear receptor subfamily 1 group I member 3 (Homo sapiens), sequence (Q14994 whole entry, looked up): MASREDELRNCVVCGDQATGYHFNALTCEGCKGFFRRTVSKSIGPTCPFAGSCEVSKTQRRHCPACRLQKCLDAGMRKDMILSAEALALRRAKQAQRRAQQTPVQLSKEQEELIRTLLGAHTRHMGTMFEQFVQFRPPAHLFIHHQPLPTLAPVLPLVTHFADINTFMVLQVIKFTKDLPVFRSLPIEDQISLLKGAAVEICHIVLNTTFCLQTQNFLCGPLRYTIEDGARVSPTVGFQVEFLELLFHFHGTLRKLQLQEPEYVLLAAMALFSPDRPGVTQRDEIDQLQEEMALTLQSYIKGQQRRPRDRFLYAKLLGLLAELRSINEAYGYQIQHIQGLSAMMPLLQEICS
Luciferin 4-monooxygenase (Photinus pyralis), sequence (P08659 whole entry, looked up): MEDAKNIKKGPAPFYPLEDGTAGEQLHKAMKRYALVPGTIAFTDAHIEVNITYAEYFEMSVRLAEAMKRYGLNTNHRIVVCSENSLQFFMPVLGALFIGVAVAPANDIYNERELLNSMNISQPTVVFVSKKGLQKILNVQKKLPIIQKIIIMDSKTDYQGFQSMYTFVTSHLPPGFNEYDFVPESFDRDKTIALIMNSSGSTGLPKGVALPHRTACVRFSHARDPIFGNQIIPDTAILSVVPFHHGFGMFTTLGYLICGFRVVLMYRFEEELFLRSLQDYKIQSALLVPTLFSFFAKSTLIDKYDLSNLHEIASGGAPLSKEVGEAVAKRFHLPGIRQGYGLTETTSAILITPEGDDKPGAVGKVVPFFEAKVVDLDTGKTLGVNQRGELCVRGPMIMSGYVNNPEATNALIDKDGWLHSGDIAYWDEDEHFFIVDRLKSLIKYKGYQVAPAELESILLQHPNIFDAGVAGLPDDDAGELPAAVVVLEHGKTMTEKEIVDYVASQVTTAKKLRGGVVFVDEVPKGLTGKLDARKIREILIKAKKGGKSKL
Thyrotropin receptor (Homo sapiens), sequence (P16473 whole entry, looked up): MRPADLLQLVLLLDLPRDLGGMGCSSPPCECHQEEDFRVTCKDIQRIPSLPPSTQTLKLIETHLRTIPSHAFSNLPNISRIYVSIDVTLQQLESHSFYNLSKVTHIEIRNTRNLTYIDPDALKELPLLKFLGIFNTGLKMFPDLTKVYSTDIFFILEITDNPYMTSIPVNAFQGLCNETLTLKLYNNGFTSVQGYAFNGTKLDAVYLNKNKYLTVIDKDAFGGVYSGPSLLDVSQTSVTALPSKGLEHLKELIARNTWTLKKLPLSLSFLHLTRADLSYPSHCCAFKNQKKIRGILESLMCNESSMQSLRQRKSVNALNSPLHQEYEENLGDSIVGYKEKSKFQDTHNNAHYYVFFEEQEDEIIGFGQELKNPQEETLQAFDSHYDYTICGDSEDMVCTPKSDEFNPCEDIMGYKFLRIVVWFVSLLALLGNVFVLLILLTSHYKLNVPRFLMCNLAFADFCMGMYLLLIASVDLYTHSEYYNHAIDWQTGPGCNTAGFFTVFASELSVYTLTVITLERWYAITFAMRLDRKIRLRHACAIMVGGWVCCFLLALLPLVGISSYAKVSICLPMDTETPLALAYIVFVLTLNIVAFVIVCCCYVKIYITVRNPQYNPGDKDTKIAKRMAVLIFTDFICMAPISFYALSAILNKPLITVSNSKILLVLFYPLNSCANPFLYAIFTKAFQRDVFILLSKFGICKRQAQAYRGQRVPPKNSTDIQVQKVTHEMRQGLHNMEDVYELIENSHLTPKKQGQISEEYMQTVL

In the case of `CC(=O)Nc1ccc(OCCOCCOc2ccc(NC(C)=O)cc2)cc1`, the call in assay [1], in assay [3], in assay [5], in [6], in assay [8] and in assay [12] was inactive. The compound was called inactive in assay [13], in assay [14], in [15] and in assay [17]. Further, the Potency result in [2], in assay [4], in assay [7], in assay [9], in assay [10] and in assay [11] was “inactive” throughout. For the same compound, the activity change, positive = activation in assay [16] was -16.6% [at 42.5 µM].
For `CN(C)CCc1c[nH]c2ccc(CS(=O)(=O)N3CCCC3)cc12`, the compound was classed as inactive in assay [1], in [3], in assay [5], in assay [18], in assay [6] and in [8]. The compound was classed as inactive in [12], in [13], in assay [14], in [15] and in assay [17]. The Potency result in assay [2], in [4], in assay [7] and in assay [11] was “inactive” each time.
Turning to `CCCc1ccc(O)c(OC)c1`, the Potency entry in assay [2], in [4], in assay [7] and in assay [11] was “inactive” throughout. Moreover, the outcome in assay [3], in [5], in assay [18], in [6], in assay [8] and in assay [13] was inactive. In addition, the outcome in assay [14], in [15] and in assay [17] was inactive.
Consider `CC(=O)c1ccc(O)c(C(N)=O)c1`, for which the call in [1], in assay [3], in assay [5], in assay [18], in [8] and in assay [12] was inactive. The call in [13], in assay [14], in assay [15] and in assay [17] was inactive. Moreover, the Potency entry in assay [2], in [4] and in assay [11] was “inactive” each time.
As to `C=CCOC(=O)CCCCCCCC`, the compound was classed as inactive in assay [1], in assay [3], in assay [5], in [18], in [6] and in assay [8]. Moreover, the call in [12], in assay [13], in assay [14], in assay [15] and in assay [17] was inactive. Further, the Potency result in assay [2], in assay [4] and in [7] was “inactive” throughout.
For `CCN1CCN(C(=O)N[C@@H](C(=O)N[C@@H]2C(=O)N3C(C(=O)O)=C(CSc4nnnn4C)CS[C@H]23)c2ccc(O)cc2)C(=O)C1=O`, the outcome in assay [1], in assay [3], in [5], in [18], in assay [8] and in assay [12] was inactive. Besides, the compound was classed as inactive in assay [13], in assay [14], in assay [15] and in assay [17]. In addition, the Potency entry in assay [2], in [4] and in assay [11] was “inactive” each time.
For `COC(=O)c1ccc(C(=O)O)cc1`, the result in assay [1], in assay [3], in assay [5], in assay [8], in assay [12] and in assay [13] was inactive. Besides, the compound was called inactive in assay [14], in assay [15] and in [17]. Moreover, the Potency entry in assay [2], in assay [4] and in [11] was “inactive” throughout.
`COc1cc2nc(N3CCN(C(=O)C4CCCO4)CC3)nc(N)c2cc1OC` (configuration not stated): the result in [1], in assay [3], in assay [5], in assay [18], in [6] and in [8] was inactive. Moreover, the result in [12], in [13], in [19] and in assay [17] was inactive. Further, the Potency entry in assay [2], in assay [7], in assay [9] and in [10] was “inactive” throughout. Besides, the Potency in assay [4] was 17.4 µM (active).
In the case of `CC1(C)CC(N)CC(C)(C)N1`, the compound was called inactive in assay [1], in assay [3], in assay [5], in [6], in [8] and in [12]. Further, the call in [13], in [14], in assay [19] and in assay [17] was inactive. In addition, the Potency entry in [2], in [4], in assay [7], in [9], in assay [10] and in assay [11] was “inactive” in each case. The activity change, positive = activation in assay [16] was 4.2%.
Consider `CCOC(=O)CN1CCCC1=O`, for which the outcome in assay [1], in assay [3], in assay [5], in [6], in assay [8] and in assay [12] was inactive. For the same compound, the outcome in assay [13], in assay [14], in assay [15] and in assay [17] was inactive. For the same compound, the Potency result in [2], in assay [4] and in assay [7] was “inactive” in each case.
As for `COc1ccc(Cl)cc1C`, the compound was called inactive in [1], in assay [3], in assay [5], in assay [18], in assay [8] and in [12]. In addition, the result in assay [13], in assay [15], in [19] and in assay [17] was inactive. For the same compound, the Potency result in assay [2], in [4], in assay [9] and in assay [10] was “inactive” throughout. For the same compound, the activity change, positive = activation in assay [16] was 7.2%.
